High-throughput results from PubChem BioAssay.
The list is not random: actives were taken first. Their share in the collection is about 6.5%.
LASV entry inh: inhibitors of Lassa virus binding or cell entry. Potency, µM (series often up to 37.9 µM), for the others: top-dose activity change, negative = inhibition, usual class: inhibitors. Lassa virus pseudotype entry inhibition, cell reporter. 300,000 tested, 1.2% active; calls by dose curve; tested in HEK293 cells; note: potency is the fitted concentration of half-maximal effect; nearly all actives have a fitted effect of over 50% in size
VACV mCherry inh: inhibitors of vaccinia virus infection (mCherry reporter signal) | Vaccinia virus mCherry reporter infection, fluorescence | Potency, µM (top dose mostly 36.5 µM), inactives show at the highest dose activity change, negative = inhibition, usual class: inhibitors | 310,000 tested, 0.63% active | AID 720579; calls by dose curve; tested in A549 cells; note: potency is the fitted concentration of half-maximal effect; nearly all actives have a fitted effect of over 35% in size
HCMV inh: human cytomegalovirus inhibition; HFF cells, HCMV-luciferase reporter, 72 h; stronger effect = lower value; activity change, negative = inhibition, % at 57.5 µM; 410,000 tested, 4.5% active; in the data active = activity change below about -60%; inconclusive = no clear call, values can overlap the other calls; inactive = above about -39%
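Luciferase read-out from HCMV-luciferase-infected HFFs (MOI 1 PFU/cell) 72 h post infection at 37C; compounds added after 16 h cell attachment; activity normalized between buffer-only basal and Salinomycin (10uM) inhibitor controls.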
VACV Venus inh: vaccinia inhibition (Venus reporter) | 330,000 tested, 0.46% active | Vaccinia virus Venus reporter expression, fluorescence | AID 720580 | Potency, µM (series often up to 36.5 µM), inactives show top-dose activity change, negative = inhibition, usual class: inhibitors; calls by dose curve; tested in A549 cells; note: potency is the fitted concentration of half-maximal effect; nearly all actives have a fitted effect of over 30% in size
MARV entry inh: Marburg virus entry inhibition; Potency, µM (titrated, usually from 37.8 µM), for inactives: at the highest dose activity change, negative = inhibition, hits mostly inhibitors; Marburg virus pseudotyped entry inhibition, cell reporter; AID 540276; 300,000 tested, 1.8% active; calls by dose curve; tested in HEK293 cells; note: potency is the fitted concentration of half-maximal effect
FMDV inh: blocks foot and mouth disease virus; FMDV antiviral cell-based qHTS; Potency, µM (doses to about 57.9 µM), for the others: at the top dose activity change, negative = inhibition, hits mostly inhibitors; 410,000 tested, 1.2% active; calls by dose curve; tested in HEK293T cells; note: read-out not given here; potency is the fitted concentration of half-maximal effect; nearly all actives have a fitted effect of over 45% in size
Numbers without * were called inactive; i = inactive; ? = inconclusive; / = no result shown; [ ] = dose if it differs, or a comment. % is set by controls: 0 for no effect and ±100 for the full control effect.

SMILES	LASV entry inh	VACV mCherry inh	HCMV inh	VACV Venus inh	MARV entry inh	FMDV inh
CC(C)Cn1c(N)c(C(=O)COC(=O)c2ccc(Cl)cc2)c(=O)n(C)c1=O	-14%[46.1 µM]	i	?	-9%	-19%[46.1 µM]	-20%
CCC(=O)N/C(N)=N/c1nc(C)c2cc(C)c(C)cc2n1	-8%	?	-8	?	0%[46.1 µM]	-15%
O=C(Nc1ccc(-c2nc3ccccc3s2)cc1)C1=COCCO1	2µM*	i	-21	-2%	0.79µM*	10µM*
O=C(NC(C(=O)N/N=C/c1cc([N+](=O)[O-])ccc1O)c1n[nH]c(=O)c2ccccc12)c1ccccc1 (stereo not drawn)	-19%	-23%	-89*	-16%	-6%[46.1 µM]	-2%
CC(=O)c1ccc(S(=O)(=O)N(C)CC(=O)Nc2cccc(S(=O)(=O)N3CCCC3)c2)cc1	9%	-20%	-3	-19%	1%	-21%
CCN(C(=O)c1cn(-c2cccc(OC)c2)c(=O)c2ccccc12)c1ccccc1C	-8%[46.1 µM]	-6%	-70*	-11%	/	-5%
O=c1[nH]nc(-c2ccc[nH]2)[nH]1	/	-5%	7	-12%	/	-24%
Cc1cc(C(=O)CCl)c(C)n1-c1c(C)n(C)n(-c2ccccc2)c1=O	?	?	-35	?	?	28µM*
Nc1ccn([C@@H]2O[C@H](CO)[C@@H](O)C2O)c(=O)n1 (stereo partly drawn)	?	0.45µM*	-97*	-27%	?	-24%
Cc1ccc(S(=O)(=O)CCC(=O)OCC(=O)NC(=O)c2ccccc2)cc1	3%	i	-15	-4%	6%	-16%
O=C(c1cc(COc2ccc(F)cc2Cl)on1)N1CCCC(OCc2cccnc2)C1 (stereo not drawn)	-4%	-20%	?	-13%	-7%[46.1 µM]	0%
Cc1[nH]c2ccccc2c1C(=O)CSc1nc2ccccc2c(=O)n1CCCN1CCOCC1	-23%	/	-74*	-14%	11µM*	?
Clc1ccc(/C=C/c2ccncc2)cc1Cl	/	4.5µM*	/	?	/	/
CC(C)Cc1nc(N2CCN(C(=O)c3ccccc3)CC2)c(C#N)c2c1CCC2	6.5µM*	/	?	/	?	?
O=C(N/N=C/c1sc2ccccc2c1O)c1ccccc1	?	10µM*	/	-23%	?	-3%
O=C(NCCN1Cc2ccccc2OC(c2ccccc2F)C1)c1ccco1 (stereo not drawn)	/	-13%	/	-5%	/	-12%
Cc1cc(C)c(S(=O)(=O)N2CCCCC2CCNC(=O)C(=O)NC2CC2)c(C)c1 (stereo not drawn)	0.89µM*	?	/	24%	?	-16%
CN1CCN(C(=O)C(=O)c2cn(CC(=O)N3CCOCC3)c3ccccc23)CC1	/	-20%	?	-5%	/	-3%
CCOC(=O)c1c2c3c(c(Cl)ccc3[nH]c1=O)C(=O)c1ccccc1-2	-22%[46.1 µM]	-5%	-97*	92%	-3%[46.1 µM]	-20%
CC(C)c1ccc(/C=C2\SC(=O)N(CC(=O)NC3C=CS(=O)(=O)C3)C2=O)cc1 (stereo not drawn)	/	/	-77*	/	/	-10%
CC1CC(C)CN(CCOCCSc2ccccc2)C1 (stereo not drawn)	9.2µM*	-3%	5	-18%	?	-11%
CCc1ccc(S(=O)(=O)Nc2ccc(O)c3c(=O)cc(-c4ccccc4Cl)oc23)cc1	/	-9%	-34	-30%	/	36%
Cc1ccc(N2CCN(C(=O)c3cc(-c4ccc(F)cc4)[nH]c3C)CC2C)cc1 (stereo not drawn)	?	10µM*	-8	?	?	-24%
COc1ccc(-c2cc(-c3nc4ccccn4c3NCc3ccccc3)ccc2OC)cc1	/	?	-79*	11µM*	/	3.5µM*
CCOC(=O)c1c(C)oc2nc(C)nc(N3CCN(c4cccc(C(F)(F)F)c4)CC3)c12	-14%[46.1 µM]	-21%	-64*	-26%	/	?
SMILES	LASV entry inh	VACV mCherry inh	HCMV inh	VACV Venus inh	MARV entry inh	FMDV inh
CCOC1=C2[C@H](c3ccccc3Cl)N(S(=O)(=O)c3ccc(C)cc3)C[C@H]2C(C#N)(C#N)C(C#N)(C#N)C1	/	4%	7	1%	/	?
COc1cccc(CNC(=O)c2ccc3c(c2)N(Cc2ccc(F)cc2Cl)C(=O)c2ccccc2S3)c1	?	-18%[7.34 µM]	?	-9%[7.34 µM]	/	-24%
COc1cc(NC(=O)c2cc(C)nc3c2c(C)nn3-c2ccccc2Cl)cc(OC)c1	-10%[46.1 µM]	-8%	-66*	3%	?	?
CCc1ccc(-c2nc(CS(=O)CC(=O)NCCc3ccc(C)cc3)c(C)o2)cc1 (stereo not drawn)	22%[46.1 µM]	-7%	-16	3%	/	2%
O=[N+]([O-])c1cc2ccccc2c(O)c1O	/	?	-100*	1%	/	0%
Cc1ccc(-c2nnc(Nc3ccc(O)cc3)c3ccccc23)cc1S(=O)(=O)N1CCCCC1	1%[46.1 µM]	?	-90*	?	/	-7%
COCCn1c(C)cc(C2=NNC(=Nc3ccccc3)SC2)c1C	?	-8%	16	-6%	-10%	-10%
Oc1cc(O)cc(-c2cc3ccc(O)cc3o2)c1	/	-8%	31	-7%	/	-21%
Cc1ccc(NC(=O)c2cc(S(=O)(=O)NCCC3=CCCCC3)ccc2F)cc1F	?	?	-71*	?	?	?
COc1cc2c(cc1[N+](=O)[O-])-c1ccccc1C2	18%[46.1 µM]	-1%	-75*	-2%	?	19%
Cc1ccc(-n2c(SCC(=O)N3CCCc4ccccc43)nnc2-c2cccnc2)c(C)c1	8%	i	?	-7%	-17%	-19%
CCOC(=O)C1=C(C(=O)OCC)N(Cc2ccccc2)CCC1=O	/	-5%	-12	-4%	/	-16%
CCOC(=O)N1CCN(C(=O)c2ccc(CSc3ccc(Cl)cc3)cc2)CC1	?	-18%	-71*	4%	?	25µM*
C#CCOCCOCCOCCNc1nc(N2CCN(C(=O)CCCCCCCCCCNC(=O)[C@H](CCCCN)n3cc(CCO)nn3)CC2)nc(N2CCN(C(=O)CCCCCCCCCCNC(=O)[C@H](CCCCN)n3cc(CCO)nn3)CC2)n1	/	i	/	?	/	-11%
COC(=O)C1CCN(Cc2ccc3c(c2)CN(C(=O)c2cc4ccccc4n2C)CCO3)CC1	/	-12%	/	-5%	/	?
COc1cc(OC)c(OC)cc1CN1CCOc2ccc(CN3C[C@@H](C)O[C@@H](C)C3)cc2C1	/	-15%	/	0%	/	-19%
C=CCOc1ccccc1/C=N/NC(=O)c1ccc(Cl)cc1Cl	-1%	-14%	10	-2%	?	-2%
Cc1nc(NC(=O)C(C)(C)C)sc1-c1nc(N)sc1-n1cc(-c2ccccc2)nn1	/	0%	1	5%	/	-5%
Cn1ncc(Cl)c1C(=O)N1CCN(c2ccc(Cl)c(Cl)c2)CC1	7%	-14%	1	-14%	?	28µM*
CC(=O)NC(c1ccc(Cl)cc1Cl)c1ccc2cccnc2c1O (stereo not drawn)	/	/	-98*	/	/	0%
CC1CCCC(NC(=S)Nc2cccc(S(=O)(=O)N(C)C)c2)C1C (stereo not drawn)	18%[46.1 µM]	-2%	-16	-18%	?	34%
